Laboratory results taken from ChEMBL document CHEMBL1157539, “Thousands of chemical starting points for antimalarial lead identification” (Nature, 2010).

Assays:
Type in all cases: functional
Plasmodium falciparum [1] = assay: GSK_TCMDC: Inhibition of Plasmodium falciparum 3D7 in whole red blood cells, using parasite LDH activity as an index of growth. Test compounds present at 2uM
Plasmodium falciparum [2] = assay: GSK_TCMDC: Inhibition of Plasmodium falciparum Dd2 in whole red blood cells, using parasite LDH activity as an index of growth. Test compounds present at 2uM
HepG2 = assay: GSK_TCMDC: Percent inhibition of human HepG2 cell line. Test compounds present at 10uM.

Row | SMILES | Inhibition (Plasmodium falciparum [1]) | Inhibition (Plasmodium falciparum [2]) | Inhibition (HepG2)
1 | O=C(O)/C=C\C(=O)O.O=c1c2sc(-c3ccc(Cl)cc3)cc2ncn1Cc1ccc(OCCN2CCCC2)c2ccccc12 | 100% | 81% | 38%
2 | CC(C)(C)c1ccc(CN2CCC(CNC(=O)c3cc(-c4cccc(C(F)(F)F)c4)cs3)C2)cc1.O=C(O)C(F)(F)F (stereo not drawn) | 100% | 84% | 80%
3 | COc1ccc(CCn2c(=N)c(C(=O)NCc3ccccc3)cc3c(=O)n4ccccc4nc32)cc1 | 100% | 18% | 14%
4 | Br.CC(C)Oc1ccc(CCCON2C(=N)N=C(N)NC2(C)C)cc1 | 96% | 94% | 66%
5 | CC(C)NCc1cccc(-c2cccc(-c3nc4ccccc4[nH]3)c2)c1.O=C(O)C(F)(F)F | 100% | 22% | 11%
6 | COc1ccc2nccc([C@@H](O)CN3CCC(NC(=O)C(c4cc5ccccc5o4)N4CCN(c5ccccc5OC)CC4)CC3)c2c1 (stereo partly drawn) | 99% | 83% | 14%
7 | Cc1cccc(NC(=O)N(Cc2cc3cc(C)cc(C)c3[nH]c2=O)C2CC2)c1 | 97% | 94% | 3%
8 | CN(C)c1cccc2c1nc(-c1ccc3c(c1)CCO3)n2CCNCc1ccccc1.O=C(O)C(F)(F)F | 99% | 85% | 6%
9 | CCCC(C)Nc1nc(C)cc(NCCC(=O)Nc2ccccc2)n1.O=C(O)C(F)(F)F (stereo not drawn) | 96% | 11% | 12%
10 | COc1cc(C(F)(F)F)c2cc(CNCCCNc3nc4ccccc4[nH]3)[nH]c2c1 | 100% | 0% | 60%
11 | O=[N+]([O-])c1cccc(NC(=S)N2CCCN(Cc3ccc(C(F)(F)F)cc3)CC2)c1 | 90% | 49% | 11%
12 | Cc1cc(NC(c2ccc(Cl)cc2)c2ccc3cccnc3c2O)no1 (stereo not drawn) | 88% | 26% | 50%
13 | CCN(CCC1(c2ccc(Cl)c(Cl)c2)CN(C(=O)c2cc(OC)c(OC)c(OC)c2)CCO1)C1CC2c3ccccc3CC21 (stereo not drawn) | 80% | 65% | 26%
14 | CN(C)c1ccc(CN2CCCCC(NC(=O)c3cc(-c4ccccc4Cl)cs3)C2)cc1.O=C(O)C(F)(F)F (stereo not drawn) | 91% | 14% | 10%
15 | CCCCCC(C)N/C(=N/c1ccccc1Br)Nc1ccc(C#N)cc1O (stereo not drawn) | 98% | 95% | 2%
16 | CC(C)c1cc(Oc2c(I)cc(CCNC(=N)N)cc2I)ccc1O.Cl | 98% | 54% | 19%
17 | CN1CC(c2ccccc2)c2cc(O)c(CN3CCCCC3)cc2CC1Cc1ccccc1.Cl (stereo not drawn) | 99% | 99% | 0%
18 | COc1ccc(NC(=O)[C@H](CC(C)C)Nc2ccnc(NCCc3ccc(F)cc3)n2)cc1.O=C(O)C(F)(F)F | 86% | 22% | 0%
19 | COc1cc2c(cc1S(=O)(=O)c1ccc(OCc3ccc(Cl)cc3)cc1)CCN(Cc1ccc(NC(C)=O)s1)CC2 | 89% | 0% | 3%
20 | O=C(NCC(NCCCNc1cc(=O)c2ccccc2[nH]1)c1cc(Br)cc(Br)c1)C1=CCCC1 (stereo not drawn) | 96% | 48% | 0%
21 | CCCCCCN1CCC(NCc2ccc(C(F)(F)F)cc2)CC1.O=C(O)C(F)(F)F | 100% | 47% | 11%

Row | SMILES | Inhibition (Plasmodium falciparum [1]) | Inhibition (Plasmodium falciparum [2]) | Inhibition (HepG2)
22 | CCCCNC(=O)[C@@H](NC(=O)c1ccc(O)c(-c2ccc(Cl)c(Cl)c2)c1)C(C)C | 97% | 98% | 0%
23 | CNC(=O)c1ccccc1Nc1nc(Nc2ccc(CCN3CCN(C)CC3)cc2)ncc1Cl.Cl | 97% | 98% | 76%
24 | COc1ccc(OCC(=O)Nc2nc(-c3ccc(OC)cc3)c(C)s2)cc1 | 100% | 87% | 0%
25 | CCc1nc2c(cnn2CC)c(NC2CCOCC2)c1CNC(=O)c1ccoc1C | 97% | 87% | 6%
26 | COc1cc2c(C3CCN(CC4CCN(C(=O)/C=C/c5ccc(Cl)c(Cl)c5)CC4)CC3)c[nH]c2cn1 | 100% | 88% | 27%
27 | Br.CCOc1ccc(OCCCON2C(=N)N=C(N)NC2(C)C)cc1 | 97% | 94% | 63%
28 | CNC(=O)C(C)N(c1ccc(Cl)cc1)c1nc(C(C)(C)C)cs1 (stereo not drawn) | 99% | 98% | 0%
29 | COc1ccc2nccc([C@@H](O)CN3CCC(NCc4ccc5c(c4)NC(=O)CS5)CC3)c2c1.O=C(O)C(=O)O | 100% | 36% | 0%
30 | CCN(CCN(C)C)Cc1ccc(-c2ccc(NS(=O)(=O)c3cccc(Cl)c3)cc2)cc1.O=C(O)C(F)(F)F | 97% | 40% | 43%
31 | COC(=O)c1ccc(CN2CCC(N(Cc3cccc(Oc4ccccc4)c3)S(=O)(=O)c3ccc(NC(C)=O)cc3)CC2)cc1 | 82% | 86% | 0%
32 | C[C@@]12C[C@@H](Nc3nc(NCCc4ccc(O)cc4)nc(N4CCNCC4)n3)C[C@@H](C1)c1cccc(Cl)c1O2.O=C(O)C(F)(F)F | 100% | 47% | 92%
33 | O=[N+]([O-])c1ccc2nc(Nc3cccc(C(F)(F)F)c3)c(Nc3cccc(C(F)(F)F)c3)nc2c1 | 100% | 99% | 0%
34 | Cc1sc(NC(=O)Cc2cccc(C(F)(F)F)c2)nc1-c1cccc(Cl)c1 | 100% | 95% | 15%
35 | COc1cc2c(cc1OC)CN(CCc1ccc(NC(=O)c3cc4cc(Cl)ccc4[nH]3)cc1)CC2 | 90% | 6% | 3%
36 | COc1ccc(C2(CNCC(O)c3cccc([N+](=O)[O-])c3)CCCC2)cc1OC (stereo not drawn) | 93% | 85% | 10%
37 | CN1CCCCC1CCc1cc(C(=O)Nc2ccc(-c3ccc(O)cc3)cc2)ccc1O (stereo not drawn) | 91% | 11% | 6%
38 | CCCC(=O)NC(c1ccc(C)cc1)c1ccc2cccnc2c1O (stereo not drawn) | 88% | 45% | 52%
39 | COCCn1c(-c2cccc(Cl)c2)nn(-c2ccc([N+](=O)[O-])cc2C#N)c1=S | 100% | 100% | 7%
40 | O=C(Nc1ccc(C(F)(F)F)cc1)c1ccc(S(=O)(=O)NC2CCCN(CC3CCCCC3)C2)cc1.O=C(O)C(F)(F)F (stereo not drawn) | 99% | 0% | 45%
41 | COc1ccc2nccc([C@@H](O)CN3CCC(NCc4cc5ccccc5nc4O)CC3)c2c1.Cl | 97% | 0% | 0%
